# Key:
# Assay in all cases: PBM binding z-score (relative to random genomic background probes); higher = stronger binding; sequences stand for … in GC…GCGATTGACAGCGTAGAATGAAGG
# [1] = system: RARb homodimer (NR concentration 270 nM)
# Procedure, shortened: (§1)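 Regression normalization was applied to scanned fluorescence from custom Agilent 4×180K protein-binding microarrays. Before scanning, arrays were incubated 1 h with ligand-free nuclear receptor dimers, and binding was detected with antibodies against each partner (one per run). Binding z-scores use the random background probes as reference.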
# [2] = system: RARg:RXRa (NR concentration 270 nM, RXRa partner concentration 90 nM)
# Procedure, shortened: as §1
# [3] = system: RARg homodimer (NR concentration 270 nM)
# Procedure, shortened: as §1
# [4] = system: RXRa DBDmut IVT, anti-RXR (DBD mutation: RXRa K156A/R161A, NR concentration 90 nM)
# Procedure, shortened: as §1
# [5] = system: RXRa homodimer (NR concentration 180 nM)
# Procedure, shortened: as §1
# [6] = system: THRa:RXRa (NR concentration 90 nM, RXRa partner concentration 90 nM)
# Procedure, shortened: as §1
# [7] = system: THRa homodimer (NR concentration 90 nM)
# Procedure, shortened: as §1
# [8] = system: VDR:RXRa (NR concentration 270 nM, RXRa partner concentration 90 nM)
# Procedure, shortened: as §1
# [9] = system: VDR homodimer (NR concentration 270 nM)
# Procedure, shortened: as §1
Sequence,PBM binding z-score [1],PBM binding z-score [2],PBM binding z-score [3],PBM binding z-score [4],PBM binding z-score [5],PBM binding z-score [6],PBM binding z-score [7],PBM binding z-score [8],PBM binding z-score [9]
GCTTGTAGATCAAGGTTAAGATAGACTAAGCTAA,0.293,0.611,0.411,0.0981,1.04,1.21,-0.344,0.0807,-0.108
ATCTCTAGGTAACCAAGTTCAGTAAATGCCGAAC,1.71,0.886,0.809,1.13,0.802,1.67,1.07,4.07,2.48
TAGCCTAGGTCATGCGGGCAAGTATAGTGTCGGC,3.16,4,4.38,0.563,3.03,2.89,0.9,2.21,0.528
ATCTCTAGGTAAAGATAGTTCAGAGAATGCAAAT,0.692,0.65,0.767,-0.136,0.482,0.724,0.0734,0.478,0.51
ACTTACGGGTCAACGAGGGTATAGCACGCGTATA,3.24,5.55,4.88,2.4,5.63,3.42,-0.0304,7.1,2.67
TCTGCTACGTCAGTTGGTCAGCTAACGAGCTGCC,-0.763,-0.688,-0.884,0.0505,-0.761,-1.71,-0.995,-0.996,-1.44
CCTTACGGGTCACTCCAGGTGATAGCATCGGAGT,2.96,4.43,4.29,1.6,4.45,4.81,0.559,3.34,1.16
TCGAGTAGGTTAGGGGCAGTCAGAATGGCGTCGA,1.27,0.245,0.258,0.0348,0.203,0.742,0.229,0.0468,0.0516
TGAATGAGGTTAAAGATTAGGGAACGTGGCGTCG,0.481,1.91,1.29,1.09,2.89,2.37,0.417,1.44,0.533
CCTAGTTTGTCAAGGTCACACACGCTATAGGTAC,4.5,4.51,4.58,2.88,4.73,4.32,4.77,4.46,4.93
AGAATGAGGTTATACGTATATCAGGGAAGAAAGT,0.94,1.77,1.35,1.42,2.34,2.5,0.645,,0.832
TCTAGTTGGGCAAAGGTCACACACTCGAAATGCG,5.01,6.49,5.87,1.44,7.41,3.99,1.54,4.65,2.26
ATCTCTAGGTAAAGTTCAATGAAAGATCGATAGA,2.76,2.7,2.91,1.75,2.27,1.57,0.271,2.5,2.82
GCTTGTAGATCAAGGTGAAGAAAGACTAAGCTAA,-0.485,-0.139,-0.0485,-0.298,-0.15,1.04,0.0567,-0.394,-0.307
TATACAGGGTCAAAGGCCAGAGAACGAATGTCGA,3.31,5.7,5.34,2.75,7.14,3.4,0.635,,2.34
AGTCAAAGTTCACTAGGTCACGTAAGATTCAGCT,5.29,6.62,7.17,4.43,5.44,3.72,2.54,,4.43

# — the supplement of paper PMC6555819
